Drawing on PubChem BioAssay (NCI), this text covers growth for 15 compounds.

“And” between values parts separate entries of the source, which are not always exact repeats. Equal entries are not always repeated. The panel holds about 83,000 compounds, 20% with a hit somewhere; the sample as a whole holds those more often.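 96-well plates, one dose, 48 hours. Percent growth reported; active if below 10.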 The source made the active and inactive calls.

Test in all cases: NCI-60 one-dose screen, 48 h (100 = growth as untreated, 0 = no growth, -100 = all killed)
The subject of one test is HCT-15 colon. The settings on record: 10 µM.
Another test has as its system HT29 colon. The settings on record: 10 µM.
A further test deals with SNB-75 CNS. Conditions: 10 µM.
The subject of another test is SNB-19 CNS. The settings on record: 10 µM.
In another test the test system is U251 CNS. Conditions: 10 µM.
Another test has as its system PC-3 prostate. Conditions: 10 µM.
The test system of a further test is SK-MEL-5 melanoma. The settings on record: 10 µM.
For a further test, the system named is UACC-62 melanoma.
In a further test the test system is LOX IMVI melanoma. Conditions: 10 µM.
A further test concerns SK-MEL-28 melanoma. Conditions: 10 µM.

For `Cc1ccc(/C(C#N)=C/c2ccc3c(c2)OCO3)cc1`, the growth in the test with HCT-15 colon was 69.5% (inactive); in the test on HT29 colon, 37.1% (inactive); in the test with SNB-75 CNS, 67.8% (inactive); in the test with SNB-19 CNS it was 88.4% (inactive); with U251 CNS, 63.2% (inactive); with PC-3 prostate, 81.9% (inactive). In addition, the results for the growth in the test on SK-MEL-5 melanoma, in the test with UACC-62 melanoma (10 µM unless noted) and in the test on LOX IMVI melanoma were 58.6% (inactive), 73.5% (inactive) and 74.9% (inactive), respectively.

Consider `CC1SC(N)=NC1=O` (stereo unspecified), for which the growth in the test with HCT-15 colon is 114% (inactive); in the test with HT29 colon, 128% (inactive); in the test on SNB-75 CNS it was 103% (inactive); in the test with SNB-19 CNS it was 109% (inactive); in the test on U251 CNS, 113% (inactive); in the test on PC-3 prostate it was 106% (inactive). The growth in the test with SK-MEL-5 melanoma was 113% (inactive); in the test with UACC-62 melanoma (10 µM unless noted), 100% (inactive); with LOX IMVI melanoma, 104% (inactive).

For `N#CSc1cc(S(N)(=O)=O)ccc1N`, the growth was 108% (inactive) in the test on HCT-15 colon; 101% (inactive) with HT29 colon; 85.5% (inactive) with SNB-75 CNS; 102% (inactive) in the test with SNB-19 CNS; 101% (inactive) in the test with U251 CNS; 109% (inactive) in the test with PC-3 prostate. In addition, the growth in the test on SK-MEL-5 melanoma is 101% (inactive); in the test on UACC-62 melanoma (10 µM unless noted), 104% (inactive); in the test on LOX IMVI melanoma, 99.9% (inactive); in the test with SK-MEL-28 melanoma, 102% (inactive).

With `CN(C)c1ccc(S(=O)(=O)O)cc1`, the growth in the test with HCT-15 colon is 102% (inactive); with HT29 colon, 102% (inactive); with SNB-75 CNS it was 96.3% (inactive); with SNB-19 CNS it was 109% (inactive); with U251 CNS, 108% (inactive); in the test with PC-3 prostate it was 88.9% (inactive). Also, the results for the growth with SK-MEL-5 melanoma, with UACC-62 melanoma (10 µM unless noted) and in the test with LOX IMVI melanoma were 98.9% (inactive), 108% (inactive) and 102% (inactive), respectively.

Take `COc1cc2c3cc1Oc1c(OC)c(OC)cc4c1C(Cc1ccc(O)c(c1)Oc1ccc(cc1)CC3N(C)CC2)N(C)CC4` (stereo unspecified): the growth is 6.32% (active) in the test on HCT-15 colon; -21.8% (active) in the test with HT29 colon; 33.3% (inactive) with SNB-75 CNS; 27.2% (inactive) in the test with SNB-19 CNS; -95.9% (active) in the test with U251 CNS; 1.26% (active) in the test with PC-3 prostate. For the same compound, the growth in the test on SK-MEL-5 melanoma is -98.2% (active); in the test on UACC-62 melanoma (10 µM) it was 27.6% (inactive); with UACC-62 melanoma (100 µM), 98.2% (inactive) and -80.6% (active); with LOX IMVI melanoma, -90.5% (active); in the test on SK-MEL-28 melanoma, -80.8% (active).

Turning to `O=C(O)CCCc1ccccc1`, the growth was 101% (inactive) in the test on HCT-15 colon; 109% (inactive) in the test on HT29 colon; 99.9% (inactive) in the test on SNB-75 CNS; 105% (inactive) in the test on SNB-19 CNS; 95.3% (inactive) in the test on U251 CNS; 99.3% (inactive) with PC-3 prostate. The growth was 108% (inactive) in the test with SK-MEL-5 melanoma, 108% (inactive) in the test with UACC-62 melanoma (10 µM unless noted) and 102% (inactive) with LOX IMVI melanoma.

For the compound `Cc1ccc(C(O)C2CC2)cc1` (stereo unspecified), the growth with HCT-15 colon is 97.7% (inactive); in the test on HT29 colon it was 104% (inactive); in the test on SNB-75 CNS, 88.9% (inactive); in the test on SNB-19 CNS it was 96.7% (inactive); in the test on U251 CNS, 100% (inactive); in the test with PC-3 prostate it was 94.5% (inactive). In addition, the growth is 103% (inactive) with SK-MEL-5 melanoma, 98.8% (inactive) with UACC-62 melanoma (10 µM unless noted) and 100% (inactive) with LOX IMVI melanoma.

With `NCCCN`, the growth was 101% (inactive) with HCT-15 colon; 111% (inactive) with HT29 colon; 79.8% (inactive) in the test on SNB-75 CNS; 104% (inactive) in the test with SNB-19 CNS; 95.5% (inactive) with U251 CNS; 102% (inactive) in the test on PC-3 prostate. Also, the growth is 102% (inactive) in the test with SK-MEL-5 melanoma, 109% (inactive) with UACC-62 melanoma (10 µM unless noted), 112% (inactive) in the test with LOX IMVI melanoma and 104% (inactive) in the test on SK-MEL-28 melanoma.

For the compound `CC(=O)c1cc2c(cc1F)C(C)(C)CCC2(C)C`, the growth with HCT-15 colon is 100% (inactive); in the test on HT29 colon it was 106% (inactive); in the test with SNB-75 CNS it was 84.8% (inactive); with SNB-19 CNS it was 102% (inactive); in the test with U251 CNS it was 104% (inactive); in the test on PC-3 prostate it was 95.6% (inactive). In addition, the growth with SK-MEL-5 melanoma was 102% (inactive); in the test with UACC-62 melanoma (10 µM unless noted), 97.1% (inactive); with LOX IMVI melanoma it was 96% (inactive); in the test on SK-MEL-28 melanoma, 107% (inactive).

For `CC1=NN(c2ccccc2)C(=O)/C1=C\N1CC(=O)NC1=S`, the growth in the test with HCT-15 colon was 107% (inactive); with HT29 colon, 103% (inactive); with SNB-75 CNS, 91.2% (inactive); with SNB-19 CNS, 101% (inactive); in the test on U251 CNS it was 98.3% (inactive); in the test with PC-3 prostate, 93.6% (inactive). In addition, the growth in the test on SK-MEL-5 melanoma is 101% (inactive); in the test on UACC-62 melanoma (10 µM unless noted), 97.1% (inactive); in the test with LOX IMVI melanoma, 98.4% (inactive); in the test with SK-MEL-28 melanoma, 112% (inactive).

For the compound `O=C(O)CCC(=O)OC(C1CO1)C(OC(=O)CCC(=O)O)C1CO1` (stereo unspecified), the growth in the test with HCT-15 colon was 97.9% (inactive); in the test with HT29 colon, 100% (inactive); with SNB-75 CNS, 94.7% (inactive); in the test with SNB-19 CNS it was 111% (inactive); in the test on U251 CNS, 95.7% (inactive); with PC-3 prostate, 96.3% (inactive). For the same compound, the growth was 98.8% (inactive) in the test with SK-MEL-5 melanoma, 111% (inactive) in the test with UACC-62 melanoma (10 µM unless noted), 97.1% (inactive) in the test with LOX IMVI melanoma and 110% (inactive) in the test with SK-MEL-28 melanoma.

For `Nc1ccc(NC(=O)c2cccc(N)c2)cc1`, the growth is 101% (inactive) in the test with HCT-15 colon; 105% (inactive) with HT29 colon; 91.3% (inactive) in the test with SNB-75 CNS; 94.8% (inactive) in the test on SNB-19 CNS; 96.2% (inactive) in the test with U251 CNS; 82.9% (inactive) with PC-3 prostate. Besides, the growth was 103% (inactive) in the test with SK-MEL-5 melanoma, 96.5% (inactive) with UACC-62 melanoma (10 µM unless noted), 89.9% (inactive) with LOX IMVI melanoma and 104% (inactive) in the test on SK-MEL-28 melanoma.

Take `Cc1cc2ccccc2c(O)c1C#N`: the growth is 92.2% (inactive) in the test on HCT-15 colon; 123% (inactive) with HT29 colon; 78.3% (inactive) with SNB-75 CNS; 100% (inactive) in the test with SNB-19 CNS; 109% (inactive) with U251 CNS; 105% (inactive) in the test with PC-3 prostate. Also, the growth in the test on SK-MEL-5 melanoma is 104% (inactive); in the test on UACC-62 melanoma (10 µM unless noted), 97.7% (inactive); in the test with LOX IMVI melanoma it was 94.4% (inactive); in the test on SK-MEL-28 melanoma, 115% (inactive).

On to `O=c1[nH]n(-c2ccccc2)c(=O)cc1Cl`, for which the growth is 120% (inactive) with HCT-15 colon; 110% (inactive) in the test with HT29 colon; 95.2% (inactive) in the test with SNB-75 CNS; 98.9% (inactive) with SNB-19 CNS; 109% (inactive) in the test on U251 CNS; 97.3% (inactive) in the test on PC-3 prostate. The growth with SK-MEL-5 melanoma is 102% (inactive); with UACC-62 melanoma (10 µM unless noted), 87.3% (inactive); in the test on LOX IMVI melanoma, 96% (inactive); with SK-MEL-28 melanoma it was 117% (inactive).

Turning to `COc1cc2nc3cc([N+](=O)[O-])ccc3c(Cl)c2cc1OC`, the growth in the test on HCT-15 colon is 94.6% (inactive); with HT29 colon, 105% (inactive); in the test on SNB-75 CNS, 104% (inactive); in the test on SNB-19 CNS it was 106% (inactive); in the test on U251 CNS, 89.1% (inactive); in the test on PC-3 prostate, 90.9% (inactive). Also, the growth is 99.1% (inactive) with SK-MEL-5 melanoma, 74.8% (inactive) in the test on UACC-62 melanoma (10 µM unless noted), 105% (inactive) with LOX IMVI melanoma and 108% (inactive) with SK-MEL-28 melanoma.
